Most compounds without a hit are left out; they make up all but 2.9% or so of the library.
HSF-1 act – increases HSF-1 driven luciferase reporter signal. NIH3T3-HGL HSF-1 luciferase reporter, MG132, 8 h; 100% = twice DMSO control signal. activation, % at 9 µM. 300,000 compounds, 1.7% hits;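 active = mean replicate activation of at least 50% with a set share of replicates each reaching 50%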
S1P4 ag – agonists of human S1P4 receptor; 220,000 compounds, 0.35% hits; S1P4-expressing cell line, agonist reporter assay; activation, % at 4.98 µM; in the data active = activation above about 11%
Target sequence (O95977 whole entry, looked up): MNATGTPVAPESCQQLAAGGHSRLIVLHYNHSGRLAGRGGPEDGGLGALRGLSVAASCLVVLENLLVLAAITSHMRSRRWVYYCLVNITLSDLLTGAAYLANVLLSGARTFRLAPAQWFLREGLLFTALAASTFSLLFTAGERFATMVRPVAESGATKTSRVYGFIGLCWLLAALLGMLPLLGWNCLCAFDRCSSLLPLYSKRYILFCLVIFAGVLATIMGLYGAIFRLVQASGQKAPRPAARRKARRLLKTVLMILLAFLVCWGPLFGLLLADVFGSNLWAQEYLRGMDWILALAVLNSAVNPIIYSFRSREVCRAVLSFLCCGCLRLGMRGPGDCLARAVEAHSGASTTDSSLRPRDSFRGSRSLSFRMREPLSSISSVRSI
S1P4 antagonist – antagonists of human S1P4 receptor | O95977 | S1P4-expressing cells, antagonist mode, reporter read-out | inhibition, % at 4.98 µM | 220,000 compounds, 0.26% hits | AID 1510; in the data active = inhibition above about 29%
HSF1 inh – HSF1 inhibition | NIH3T3-HGL HSE-luciferase, MG132-induced, luminescence 8 h; stronger effect = lower value | activity change, negative = inhibition, % at 7.5 µM (by protocol) | 300,000 compounds, 0.77% hits;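 active = more than half of replicate wells show activity change below -50%, luminescence cut by over half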;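 note: luciferase reports HSF-1 transcriptional activity via heat shock element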
S1P3 antag – blocks the human S1P3 receptor. Q99500. 170,000 compounds, 0.27% hits. inhibition, % at 4.98 µM. CHO S1P3 NFAT-BLA reporter, FRET fluorescence, antagonist mode. AID 485;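 active = inhibition above the plate cutoff, the mean inhibition of test wells on that plate plus 3 SD, cut at about 28% in these data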;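 note: cells challenged with S1P at its EC80 of 0.8 µM; blue over green emission ratio from cleaved BLA substrate after 4 h stimulation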
Target sequence (Q99500 whole entry, looked up): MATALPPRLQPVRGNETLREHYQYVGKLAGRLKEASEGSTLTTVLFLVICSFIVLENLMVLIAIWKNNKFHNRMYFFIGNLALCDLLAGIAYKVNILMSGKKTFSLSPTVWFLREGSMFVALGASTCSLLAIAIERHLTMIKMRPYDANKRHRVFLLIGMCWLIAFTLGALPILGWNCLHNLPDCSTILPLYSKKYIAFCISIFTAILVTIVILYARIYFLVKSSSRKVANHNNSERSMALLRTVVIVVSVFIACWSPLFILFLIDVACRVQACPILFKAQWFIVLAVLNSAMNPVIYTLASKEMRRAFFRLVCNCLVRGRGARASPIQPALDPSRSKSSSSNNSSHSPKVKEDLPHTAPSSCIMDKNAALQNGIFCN
Hsp70 act – switches on Hsp70 transcription | HeLa Hsp70 promoter luciferase reporter, luminescence; scaled: vehicle 0, proteasome-inhibitor control 100% | 200,000 compounds, 0.04% hits | AID 1203 | activation, % at 10 µM;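 active = activation above the mean across all tested compounds plus 3 SD, cutoff set per campaign, cut at about 5.5% in these data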
Of the large screens only hits and unclear results are named; the others gave an inactive call.

c1ccc(C2=Nc3ccccc3SC2c2nc3ccccc3[nH]2)cc1 (stereo not given)	HSF-1 act 84 (no result: S1P3 antag)
Cc1ccc(C)c(NC(=O)C2CC(O)CN2C(=O)Oc2ccccc2)c1 (stereo not given)	HSF-1 act 67 (no result: S1P4 ag, S1P4 antagonist, S1P3 antag, Hsp70 act)
C(=C\c1ccccc1)/CSc1ccccn1	HSF-1 act 130
COC(=O)c1sc(NC(=O)c2ccco2)nc1C	none
Cc1nc(-c2ccc(Cl)cc2)sc1C1(C)CC(c2ccc(Cl)cc2)=NO1 (stereo not given)	HSF1 inh -63 (no result: S1P4 ag, S1P4 antagonist, S1P3 antag, Hsp70 act)
COc1ccc(C(=O)NCCSC2CCCCC2)cc1	HSF-1 act 51
Cc1cccc(C)c1NC(=O)COC(=O)c1ccc2c(c1)OCO2	none
COc1cc(/C=C(\C#N)C(=O)Nc2cccc(C(=O)O)c2)ccc1OCc1ccc(Cl)cc1	HSF-1 act 113 (no result: S1P4 ag, S1P4 antagonist, S1P3 antag, Hsp70 act)
CCOC(=O)c1nnn(CC(=O)N2N=C(c3ccc(Cl)cc3)CC2c2ccc(OC)cc2)c1C(=O)OCC (stereo not given)	none (no result: S1P3 antag)
O=C(Nc1ccc(Br)cc1)C1CCN(c2cnccn2)CC1	none (no result: S1P4 ag, S1P4 antagonist, S1P3 antag, Hsp70 act)
O=C(COc1ccccc1Cl)Nc1ccc(Cl)cn1	HSF-1 act 106
COc1cc(C(=O)Nc2ccccc2NC(=O)c2cc(OC)c(OC)c(OC)c2)cc(OC)c1OC	HSF1 inh -69.3 (no result: S1P4 ag, S1P4 antagonist, S1P3 antag, Hsp70 act)
C[C@H](NC(=O)CCCOc1ccc(Cl)cc1Cl)c1nnc2ccccn12	none (no result: S1P4 ag, S1P4 antagonist, S1P3 antag, Hsp70 act)
O=C(N/N=C/c1cc(Br)cs1)c1c[nH]c2ccccc12	none (no result: Hsp70 act)
COCCn1c(=O)[nH]c2cc(C(=O)NC3CCCCCC3)ccc2c1=O	HSF1 inh -72
O=C(NCc1ccc(N2CCCC2=O)cc1)Nc1ccccc1	HSF-1 act 54
C=CCn1c(SCC(=O)c2[nH]c(C)c(C(=O)OCC)c2C)nc2scc(-c3ccc(OC)c(OC)c3)c2c1=O	none
O=C(Nc1ccc(S(=O)(=O)N2CCOCC2)cc1)c1cccnc1	none (no result: Hsp70 act)
CNCc1c(OCc2ccc(F)cc2)ccc2ccccc12	none
Cc1nn2cnnc2c(C)c1Cc1c(F)cccc1Cl	none (no result: S1P4 ag, S1P4 antagonist, S1P3 antag, Hsp70 act)
Cc1csc(SCC(=O)Nc2cccc(S(=O)(=O)N3CCCC3)c2)n1	none (no result: S1P3 antag)
O=C(OCCN1CCN(C2=NS(=O)(=O)c3ccccc32)CC1)c1cccc(Br)c1	none (no result: S1P4 ag, S1P4 antagonist, S1P3 antag, Hsp70 act)
CCCC1=NN(C(=O)C(=O)Nc2ccc(Br)cc2)C(O)(C(F)(F)F)C1 (stereo not given)	none
CC(=O)N1N=C(c2ccc(C)cc2)OC1c1ccc(Br)cc1 (stereo not given)	HSF-1 act 57
Cc1cccc(C(=O)Nc2cccc(C(=O)N/N=C/c3ccncc3)c2)c1	none
NC(=S)N=Nc1c(O)[nH]c2ccccc12	none
Oc1[nH]c2ccccc2c1N=NC(=S)N1CCOCC1	HSF-1 act 87.4 (no result: Hsp70 act)
O=C(CN1c2ccccc2Sc2ccccc21)N/N=C/c1ccc(Cl)cc1	HSF-1 act 61.3 (no result: Hsp70 act)
Cc1c(C(=O)OCC(=O)NCc2ccc3c(c2)OCO3)cccc1[N+](=O)[O-]	HSF-1 act 60
CCOc1ccc(S(=O)(=O)NCCC(=O)OCC(=O)c2ccc(NC(C)=O)cc2)cc1	none (no result: S1P4 ag, S1P4 antagonist, S1P3 antag, Hsp70 act)
Oc1c(N=Nc2ccccn2)ccc2ccccc12	HSF-1 act 264.8 (no result: S1P3 antag)
O=C(Nc1ccccc1Oc1ccccc1)c1cc([N+](=O)[O-])ccc1Cl	none
COc1ccc(NC(=O)COC(=O)CC2CC3CCC2C3)c([N+](=O)[O-])c1 (stereo not given)	none
CCN(CC)C(=O)COc1coc(CN2CCN(c3ccc(F)cc3)CC2)cc1=O	HSF1 inh -62 (no result: S1P4 ag, S1P4 antagonist, S1P3 antag, Hsp70 act)
Cc1cccc(C)c1N(CC(=O)N1CCN(c2ccccc2F)CC1)S(C)(=O)=O	none
COc1ccc(/C=N/NC(=O)c2ccc(N(C)S(=O)(=O)c3ccccc3)cc2)c(OC)c1	HSF-1 act 57.6
COc1cccc2cc(C(=O)OC3CCN(C)CC3)c(=O)oc12	HSF1 inh -68.0
CN1CCN(NC(=O)/C=C/c2ccc(C(C)(C)C)cc2)CC1	none (no result: S1P4 ag, S1P4 antagonist, S1P3 antag, Hsp70 act)
CCCCn1c(N)c(N(CCC(C)C)C(=O)CC2CCCCC2)c(=O)[nH]c1=O	none (no result: S1P4 ag, S1P4 antagonist, S1P3 antag, Hsp70 act)
COc1ccc2cc(CCNC(=O)c3ccc(S(=O)(=O)N4CCCC4)cc3)c(=O)[nH]c2c1	none (no result: S1P4 ag, S1P4 antagonist, S1P3 antag, Hsp70 act)
O=C(COC(=O)c1ccccc1)c1ccc(Br)cc1	HSF-1 act 57.8 (no result: S1P3 antag)
Cc1cc(=O)[nH]c2c1c(=O)[nH]n2C1CC(C)N(C)CC1C (stereo not given)	HSF1 inh -57
CCN(CC)C(=S)SCC(=O)Nc1nc(=O)c2ccccc2s1	HSF1 inh -69.6
Cc1csc(NC(=O)CCc2nc3ccccc3s2)n1	HSF-1 act 52.4
CCn1c(=O)c([N+](=O)[O-])c(Cl)c2ccccc21	HSF-1 act 313.1
CCC(C)n1c(SCC(=O)NC(=O)Nc2ccc3c(c2)OCCO3)nc2ccccc2c1=O (stereo not given)	HSF-1 act 53.9
CCOc1ccc(/C=N/NC(=O)C(C)N(c2ccc(OC)cc2)S(C)(=O)=O)cc1 (stereo not given)	HSF-1 act 64.2 (no result: S1P3 antag)
Cc1ccnc(NC(=O)Nc2ccc3c(c2)N(C)C(=O)CS3)c1	HSF-1 act 68.6
Cc1csc(SCC(=O)Nc2cc(S(=O)(=O)N3CCCC3)ccc2Cl)n1	HSF1 inh -54 (no result: S1P3 antag)
COC(=O)CSCC(=O)Nc1nnc(-c2ccccc2C)s1	none
CC(=O)Nc1ccc(NC(=O)CCC(=O)Oc2ccc(C)cc2)cc1	none (no result: S1P4 ag, S1P4 antagonist, S1P3 antag, Hsp70 act)
C/C(=N\NC(N)=S)C1=CCC2C3CC[C@H]4CC(O)CC[C@]4(C)C3CC[C@]12C (stereo not given in full)	HSF-1 act 51 (no result: S1P4 ag, S1P4 antagonist, S1P3 antag, Hsp70 act)
COc1ccc2c(c1)-c1c(sn(-c3ccccc3)c1=S)C(C)(C)N2	HSF-1 act 55
CCCCNC(=S)NNC(=O)c1ccoc1C	none (no result: S1P3 antag)
Nc1ccccc1C(=O)NNC(=O)C(=O)/C=C(\O)c1ccccc1	none (no result: Hsp70 act)
Cc1csc(NC(=O)CSc2nc3ccccc3c3c2CCCC3)n1	HSF-1 act 58.1
COc1cc(/C=C(\C#N)c2ccccn2)cc(OC)c1O	none (no result: Hsp70 act)
O=C1/C(=C/c2ccc(O)cc2)COc2ccccc21	none (no result: S1P4 ag, S1P4 antagonist, S1P3 antag, Hsp70 act)
COc1ccc(-c2cc(N)n(S(=O)(=O)c3ccc(F)cc3)n2)cc1OC	none (no result: S1P3 antag)
COc1ccc(-n2c(=O)c3ccccc3c3ccccc3c2=O)cc1	none
COCCn1c(=O)[nH]c2cc(C(=O)N3CCN(c4ccccc4)CC3)ccc2c1=O	none (no result: S1P4 ag, S1P4 antagonist, S1P3 antag, Hsp70 act)
CCOc1ccc2nc(SCC(=O)Nc3cc(C)on3)c(C)cc2c1	none (no result: S1P4 ag, S1P4 antagonist, S1P3 antag, Hsp70 act)
O=C(COC(=O)Cc1ccccc1[N+](=O)[O-])NCc1ccccc1Cl	none
O=c1oc2ccccc2cc1-c1nc(-c2ccccc2)no1	HSF-1 act 62.6 (no result: S1P3 antag)
Cc1ccc(Nc2cc(C)c3c(O)cccc3n2)cc1C	HSF1 inh -56 (no result: Hsp70 act)
CCN1CCN(c2ncnc3c2cnn3-c2ccccc2)CC1	S1P3 antag 90
Cc1ccc(-n2nc(C)c(C(=O)O)n2)c(C)c1	none
Cc1occc1C(=O)O/N=C(\N)c1ccc(Cl)cc1	HSF-1 act 57.6 (no result: Hsp70 act)

Bioassay records (PubChem)
